Results published in PubChem BioAssay (NCI).
Compounds without any hit were thinned out: in the full panel of roughly 83,000, 20% have a hit.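 96-well plates, one dose, 48 hours. Percent growth reported; active if below 10.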 Active and inactive are the calls of the source.

The molecules below were run on UACC-62 melanoma (assay: NCI-60 one-dose screen, 48 h (100 = growth as untreated, 0 = no growth, -100 = all killed)). Conditions: 10 µM unless noted.
Protocol: Growth inhibition of the UACC-62 human tumor cell line is measured as a screen for anti-cancer activity. Cells are grown in 96 well plates and exposed to the test compound for 48 hours. Compounds are tested at a single concentration, which is 10^-5 M for most compounds. The reported endpoint is percent growth (GI% or GIPRCNT), where numbers from 0 - 100% represent growth inhibition, and numbers from -100% - 0 represent cell death. For example, a value of 40 represents 60% growth inhibition. A value of 0 means no net growth occurred over the course of the experiment. A value of -40 indicates 40% of cells at the beginning of the experiment died by the end of the experiment. A value of -100 means all cells are dead at the end of the experiment.
NCI-60 Human Tumor Cell Lines Screen was performed using the standard one-dose NCI protocol, which is described in more detail at https://dtp.cancer.gov/discovery_development/nci-60/default.htm.
Compounds with GIPRCNT values below 10 were considered active. Activity score was based on GIPRCNT using the following formula: […]
Score is 0 for GIPRCNT values of 100 or above, 50 for GIPRCNT values of 0, and 100 for GIPRCNT values of -100.

Q: How did the growth turn out when O=C(O)c1c(Cl)n(Cc2ccc(O)cc2)c2ccc(O)cc12 was run?
A: 98.9% (inactive)

Q: Clc1ccc(CO/N=C(\Cn2ccnc2)c2ccc(Cl)cc2Cl)c(Cl)c1 was tested. Which growth did it give?
A: 1.19% (active)

Q: For Clc1cc(N2CC2)nc(N2CC2)n1, which growth is on record?
A: 54.4% (inactive)

Q: C[N+](C)(C)Cc1cc(Cl)ccc1O was tested. Which growth did it give?
A: 102% (inactive)

Q: How did the growth turn out when CCCCCCCC(=O)OCC(=O)[C@]1(O)Cc2c(O)c3c(c(O)c2[C@@H](OC2CC(N)C(O)C(C)O2)C1)C(=O)c1c(OC)cccc1C3=O (stereo not given in full) was run?
A: -75.4% (active)

Q: How did the growth turn out when CC(=O)OCC1O[C@@H]([S-])C(OC(C)=O)[C@H](OC(C)=O)[C@@H]1OC(C)=O.[Au+].c1ccc(CN2[CH-]N(Cc3ccccc3)C(c3ccccc3)=C2c2ccccc2)cc1 was run?
A: 8.41% (active)

Q: Which growth does the source give for C/C(CC(C)(C)N1CC1)=N\NC(=O)Nc1cccc2ccccc12 here?
A: 68.4% (inactive)

Q: COC(=O)CC[C@H](Cc1ccccc1)NC(=O)c1csc([C@@H](C[C@H](C(C)C)N(C)C(=O)[C@@H](NC(=O)[C@H]2CCCCN2C)C(C)C)OC(C)=O)n1 was tested. Which growth did it give?
A: 34.4% (inactive)

Q: Which growth does the source give for CCOC(=O)C(Cc1ccc(N(CCCl)CCCl)cc1)NC(=O)C(CC(C)C)NC(C)=O (stereo not given) here?
A: 13.1% (inactive)

Q: Which growth does the source give for C=CC[PH+](c1ccccc1)c1ccccc1.C=CC[PH+](c1ccccc1)c1ccccc1.[Cl][Pt][Cl] here?
A: 52.9% (inactive)

Q: COc1ccc(/C=C\c2cc(OC)c(OC)c(OC)c2)c(NS(=O)(=O)c2ccc(C)cc2)c1O was tested. Which growth did it give?
A: 53% (inactive)

Q: For Cc1ccc2c(C(C[N+](=O)[O-])c3cccs3)c(-c3ccccc3)[nH]c2c1 (stereo not given), which growth is on record?
A: 38.3% (inactive)

Q: How did the growth turn out when CC(C)(C)C(=O)OCOP(=O)(NCc1ccccc1)C1CCCN(O)C1=O (stereo not given) was run?
A: 19.5% (inactive)

Q: Which growth does the source give for CC(C)OC(=O)[C@H](C)NP(=O)(Oc1ccccc1)C1CCCN(O)C1=O (stereo not given in full) here?
A: 71.8% (inactive)

Q: Which growth does the source give for Nc1c(F)cc(-c2nc3cc(F)ccc3[se]2)cc1F here?
A: 66.5% (inactive)

Q: With O=C(NCCN1CC1)C(=O)NCCN1CC1 as the molecule, how does the growth read?
A: 91.7% (inactive)

Q: With Cc1c(NS(=O)(=O)c2ccccc2)ccc([N+](=O)[O-])c1Cl as the molecule, how does the growth read?
A: 31.2% (inactive)

Q: Which growth does the source give for NC(=Nc1ccccc1)N[N+](=O)[O-] here?
A: 94% (inactive)

Q: Which growth does the source give for CC(=O)/C=C/c1ccc2c(c1)OCO2 here?
A: 90.2% (inactive)

Q: CC(=O)[O][Hg][c]1c(N)c(C)cc(C)c1F was tested. Which growth did it give?
A: 27.8% (inactive)

Q: For O=[N+]([O-])/C=C\c1ccc(Cl)c(Cl)c1, which growth is on record?
A: 58.9% (inactive)

Q: C[C@@]12CC[C@@H](O)C[C@@H]1CC[C@H]1[C@H]2CC[C@@]2(C)[C@H](c3ccc(=O)oc3)CC[C@@]12O was tested. Which growth did it give?
A: -71% (active)

Q: With CCn1c2ccccc2c2cc(C(=O)c3cccc4c3CCCN4)ccc21 as the molecule, how does the growth read?
A: 92.2% (inactive)

Q: O=C(CN1CCN(C(=O)c2ccco2)CC1)Nc1ccc(Cl)cc1C(=O)c1ccccc1Cl was tested. Which growth did it give?
A: 58.5% (inactive)

Q: With COc1cccc2c1c(C(=O)c1ccco1)cn2Cc1ccc(F)cc1 as the molecule, how does the growth read?
A: 78.3% (inactive)

Q: Which growth does the source give for C=C1[C@@H](C)[C@H]2[C@H](Cc3ccccc3)NC(=O)[C@]23[C@@H](O)/C=C/[C@@](C)(O)C(=O)[C@@H](C)C/C=C/[C@H]3[C@@H]1O here?
A: 65.6% (inactive)

Q: With CC[C@H](C)[C@H](NC(=O)[C@H]1CCCCN1C)C(=O)N(C)[C@H](CCc1nc(C(=O)N[C@@H](Cc2ccccc2)C[C@H](C)C(=O)OC)cs1)C(C)C as the molecule, how does the growth read?
A: 41.5% (inactive)

Q: Which growth does the source give for C/C(=C\c1ccn(-c2ccc(N)cc2)n1)[C@@H]1C[C@@H]2O[C@]2(C)CCC[C@H](C)[C@H](O)[C@@H](C)C(=O)C(C)(C)[C@@H](O)CC(=O)O1 here?
A: 19.7% (inactive)

Q: With COc1ccc(N(CC(=O)NCCC[Te]c2ccccc2)C(=O)CCSC2=C(C)C(=O)c3ccccc3C2=O)cc1 as the molecule, how does the growth read?
A: -25.4% (active)

Q: With CCN(CC)c1ccc2c(c1)OC(N)=C(C#N)C2c1cc(OC)c2c(c1)OCO2 (stereo not given) as the molecule, how does the growth read?
A: 31.8% (inactive)

Q: For COc1cccc(/C=C/[N+](=O)[O-])c1, which growth is on record?
A: 92.6% (inactive)

Q: COc1ccc2nc(NC(=O)COc3cc(/C=C\c4cc(OC)c(OC)c(OC)c4)ccc3OC)sc2c1 was tested. Which growth did it give?
A: 33.8% (inactive)

Q: CC[C@H](C)[C@H](NC(=O)[C@H]1CCCCN1C)C(=O)N(C)[C@H](C[C@@H](OC(C)=O)c1nc(C(=O)N[C@@H](Cc2ccccc2)C[C@H](C)C(=O)OC)cs1)C(C)C was tested. Which growth did it give?
A: 43.6% (inactive)

Q: O=C(CC1(O)C(=O)Nc2ccc(Br)cc21)c1ccc(C(=O)NCC2CCC3(CC2)OOC2(CCCCC2)OO3)cc1 (stereo not given) was tested. Which growth did it give?
A: 54.6% (inactive)

Q: For CC(C)(C)N1CC1C#N (stereo not given), which growth is on record?
A: 104% (inactive)

Q: Fc1c[c-]c(-c2ccccn2)c(F)c1.[CH3-].[Pt+2].c1ccc([PH+](c2ccccc2)c2ccccn2)cc1 was tested. Which growth did it give?
A: -30.5% (active)

Q: How did the growth turn out when C[C@@H]1O[C@@H](O[C@H]2C[C@@H](O)[C@]3(CO)C4C(CC[C@]3(O)C2)[C@@]2(O)CC[C@H](C3=CC(=O)OC3)[C@@]2(C)C[C@H]4O)[C@H](O)[C@H](O)[C@H]1O (stereo not given in full) was run?
A: -66.5% (active)

Q: Which growth does the source give for COC(=O)C12CC(NC(=O)c3csc([C@@H](C[C@H](C(C)C)N(C)C(=O)[C@@H](NC(=O)[C@H]4CCCCN4C)C4CC4)OC(C)=O)n3)(C1)C2 here?
A: 58.6% (inactive)

Q: How did the growth turn out when Nc1ccc(-c2nc3cc(F)ccc3[se]2)cc1F was run?
A: 71.9% (inactive)

Q: With CC12CCC3C(CCC4=CC(=O)CCC43CF)C1CCC2=O (stereo not given) as the molecule, how does the growth read?
A: 115% (inactive)
